Most compounds without a hit are left out; they make up all but 28% or so of the library.
CYP2C19 act = human CYP2C19 activators, primary screen, biochemical, luminescence. activation factor at 5 µM. 96,000 tested, under 10 active. recombinant CYP2C19, luciferin-H EGE luminescence; stronger effect = higher value; 0 = fully inhibited enzyme, 1 = untreated enzyme;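 active = activation factor of at least 2 at 5 µM in the primary screen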
Target sequence (P33261 whole entry, looked up): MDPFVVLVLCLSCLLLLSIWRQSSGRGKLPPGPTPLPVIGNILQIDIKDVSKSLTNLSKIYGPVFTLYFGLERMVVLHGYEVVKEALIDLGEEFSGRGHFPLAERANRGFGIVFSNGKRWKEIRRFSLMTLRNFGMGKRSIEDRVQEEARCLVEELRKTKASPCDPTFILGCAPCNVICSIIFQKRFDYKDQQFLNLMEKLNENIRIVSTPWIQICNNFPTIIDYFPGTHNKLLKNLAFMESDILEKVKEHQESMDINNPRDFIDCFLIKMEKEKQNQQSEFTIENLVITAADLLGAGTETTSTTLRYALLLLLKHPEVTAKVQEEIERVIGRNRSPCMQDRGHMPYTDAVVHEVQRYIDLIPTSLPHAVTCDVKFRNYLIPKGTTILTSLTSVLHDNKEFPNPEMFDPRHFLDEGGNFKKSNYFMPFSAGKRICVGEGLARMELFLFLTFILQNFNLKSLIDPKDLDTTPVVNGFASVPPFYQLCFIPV
CYP2C9 inh = blockers of cytochrome P450 2C9 activity – biochemical, luminescence, ADME assay, primary screen. P11712. CYP2C9 Supersomes, luciferin-H conversion. inhibition, % at 5 µM. 96,000 tested, 20% active. AID 777, 2007;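 active = blocking of liver enzyme CYP2C9 beyond about 50% at 5 µM, limit read from the data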
CYP2C9 activ = human CYP2C9 activators, primary screen, biochemical, luminescence | Cytochrome P450 2C9 (Homo sapiens), P11712 | recombinant CYP2C9, luciferin-H conversion; stronger effect = higher value; factor 1 = untreated enzyme, 0 = blocked | activation factor at 5 µM | 96,000 tested, 1.4% active;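 active = activation factor of 2 or more for CYP2C9 at a 5 µM dose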
CYP2C19 inh = blockers of cytochrome P450 2C19 activity – biochemical, luminescence, ADME assay, primary screen; P33261; CYP2C19 Supersomes, luciferin-H EGE luminescence, 30 min; inhibition, % at 5 µM; 96,000 tested, 21% active; AID 778, 2007;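 active = CYP2C19 inhibition above a set limit at 5 µM in the primary screen, cut at about 50% in these data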
Pyk2 oligo antag = antagonists of Pyk2 self-association, primary screen, Q293 cells, FERM NanoBiT luminescence, HTS. Protein-tyrosine kinase 2-beta (Homo sapiens), Q14289. stronger effect = lower value. z-score (the deposit names both 25 µM and 10 µM). 99,000 tested, 0.83% active;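 active = Z-score of -3 or lower, scaled per plate to the spread of control and sample wells; inactive = z-score above -3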;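 note: negative z-score means lost luminescence so less FERM oligomerization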
Numbers stand for hits; i = inactive; nt = no result given.

SMILES	CYP2C19 act	CYP2C9 inh	CYP2C9 activ	CYP2C19 inh	Pyk2 oligo antag
CN1CCN(c2nc3ccccc3c(=O)n2-c2ccccc2)CC1	i	i	i	i	nt
CCCCNC(=O)Nc1ccc(C(O)(C(=O)OCC)C(F)(F)F)cc1 (stereo not drawn)	i	i	i	i	i
Cc1nn(-c2ccccc2)c2c1C(c1ccc3c(c1)OCO3)SCC(=O)N2 (stereo not drawn)	i	90	i	90	i
Cc1sc2ncn(CC(=O)NCC(=O)N3CCC4(CC3)OCCO4)c(=O)c2c1C	i	i	i	i	i
CCCCSP1(=S)NCCCO1 (stereo not drawn)	i	i	i	i	i
CCCC(C)C1C(C#N)=C(N)Oc2c1c(=O)oc1ccccc21 (stereo not drawn)	i	70	i	i	i
CC(C)Oc1ccc(C2C(C#N)=C(N)Oc3c2c(=O)oc2ccccc32)cc1 (stereo not drawn)	i	90	i	i	i
CCOC(=O)c1c(C)n(Cc2ccc3c(c2)OCO3)c2ccc(O)cc12	i	i	i	i	-3.3
CCc1ccc(C(=O)C23CN4CN(CN(C4)C2)C3)cc1	nt	nt	nt	nt	i
CCOC(=O)N(CC)c1ccc(C(O)(C(=O)OC)C(F)(F)F)cc1 (stereo not drawn)	i	i	i	64	i
CN(Cc1ccccc1)Cc1ccccc1OC(=O)N(C)C	i	i	i	54	i
Cc1ccc2c(c1)CC1(CN2C)C(=O)NC(=O)N(c2ccccc2C)C1=O (stereo not drawn)	i	i	i	i	i
Cc1ccc(CCN2CC(C(=O)N3CCC4(CC3)OCCO4)CC2=O)cc1 (stereo not drawn)	i	i	i	i	i
Cc1ccc(-n2nc(C)c(C3C(C#N)=C(N)Oc4c3c(=O)oc3ccccc43)c2Cl)cc1 (stereo not drawn)	i	98	i	i	nt
CN(C)C(=O)Oc1cccc2c(OC(=O)N(C)C)cccc12	i	i	i	i	i
COC(=O)c1c(C)n(Cc2ccc3c(c2)OCO3)c2ccc(O)cc12	i	79	i	82	-4
O=c1[nH]c(O)c(/C=C2\C=NN=C2c2ccccc2)c(=O)[nH]1	i	i	i	i	i
CCC(CO)Nc1ccc([N+](=O)[O-])c2cccnc12 (stereo not drawn)	i	i	i	58	i
CN(C)c1cc(N)c2c(n1)CCC2 (tested in a mixture with another compound)	i	i	i	i	i
CCOC(=O)c1c(C)n(Cc2ccco2)c2ccc(O)cc12	i	i	i	56	i
O=c1[nH]c(=O)n(-c2ccc(F)cc2)c(O)c1C=Nc1ccccc1N1CCCC1	i	i	i	i	i
COc1ccc(C2SCC(=O)Nc3c2c(C)nn3C2CCOC(C)(C)C2)cc1 (stereo not drawn)	i	i	i	i	i
C=CCn1c(O)c(C(CC)=Nc2cc(OC)ccc2OC)c(=O)[nH]c1=O	i	90	i	79	i
COc1ccccc1N1C(=O)NC(=O)C2(Cc3cc(C)ccc3N(C)C2)C1=O (stereo not drawn)	i	68	i	i	i
COc1cc(C2SCC(=O)Nc3c2c(C)nn3-c2ccccc2)cc(OC)c1OC (stereo not drawn)	i	69	i	79	i
SMILES	CYP2C19 act	CYP2C9 inh	CYP2C9 activ	CYP2C19 inh	Pyk2 oligo antag
CC(=NCCCn1ccnc1)c1c(O)n(C)c(=O)n(C)c1=O	i	i	i	i	i
COC(=O)C(O)(c1ccc2c(c1)CCCN2)C(F)(F)F (stereo not drawn)	i	i	i	i	i
CC1CN(O)C2CCc3c(no[n+]3[O-])C12O (stereo not drawn)	i	i	i	i	i
FC(F)(F)C1=NC(C(F)(F)F)=NP(N2CCOCC2)(N2CCOCC2)=N1	i	i	i	i	i
CCN(CCNc1ccc([N+](=O)[O-])c2cccnc12)S(=O)(=O)c1ccc(Cl)cc1	i	51	i	61	i
O=C(Cn1ncc2c3ccccc3n(Cc3ccccc3)c2c1=O)N1CCC2(CC1)OCCO2	i	53	i	i	nt
CN(C)C(Cc1ccccc1)C(=O)c1ccc(-c2ccccc2)cc1 (stereo not drawn)	i	74	i	i	i
O=C(Cn1ncc2c3ccccc3n(Cc3ccccc3F)c2c1=O)N1CCC2(CC1)OCCO2	i	69	i	i	i
CC(O)CNc1ccc([N+](=O)[O-])c2cccnc12 (stereo not drawn)	nt	nt	nt	nt	i
Cc1c2cnn(CC(=O)N3CCC4(CC3)OCCO4)c(=O)c2c(C)n1Cc1ccc(F)cc1	i	i	i	53	i
COC(=O)c1cc2c(s1)=NC=NP=2(N1CCOCC1)N1CCOCC1	i	i	i	i	i
O=C(Cn1ncc2ccccc21)N1CCC2(CC1)OCCO2	i	i	i	55	i
Cc1ccnc(-n2c(-c3ccco3)nc3ccccc3c2=O)c1	i	i	i	i	i
COCCNC(=O)c1c(NC(=O)c2ccco2)n(Cc2ccccc2)c2nc3ccccc3nc12	i	76	i	i	i
CCOc1ccc(Br)c(C2(O)CC(C)N(C)CC2C)c1 (stereo not drawn)	i	i	i	i	i
CCCC1C(C#N)=C(N)Oc2c1c(=O)oc1ccccc21 (stereo not drawn)	nt	nt	nt	nt	i
O=c1cccc2n1CC1CC2CN(c2ncnc3c2cnn3-c2ccccc2)C1 (stereo not drawn)	i	i	i	i	i
Cc1cc(S(=O)(=O)NCc2ccccc2)ccc1OCC(=O)N1CCN(C)CC1	i	i	i	i	i
Cc1ccc2c(c1)CC1(CN2C)C(=O)NC(=O)N(c2ccc(C)c(C)c2)C1=O (stereo not drawn)	i	86	i	53	i
CCCCn1c(C)c(C(=O)OCC)c2c(CN3CCOCC3)c(O)ccc21	i	i	i	i	i
Cc1nn(C2CCOC(C)(C)C2)c2c1C(c1ccc3c(c1)OCO3)SCC(=O)N2 (stereo not drawn)	i	i	i	i	i
CCOC(=O)c1c(C)n(COCCO)c2ccc(O)cc12	i	i	i	i	i
COCCOC(=O)C1=C(N)Oc2c(c(=O)oc3ccccc23)C1c1ccncc1 (stereo not drawn)	i	97	i	96	i
CCn1c(=O)n(CC(=O)N2CCC3(CC2)OCCO3)c(=O)c2ccccc21	i	i	i	i	i
Cc1cc(Cl)ccc1OCCCC(=O)NCc1cccs1	nt	nt	nt	nt	i
O=c1[nH]c(CN2CC=C(c3ccccc3)CC2)nc2cc(C(F)(F)F)ccc12	i	79	i	i	i
COc1ccc(C2C(C#N)=C(N)Oc3c2c(=O)oc2ccccc32)cc1Cn1cc([N+](=O)[O-])cn1 (stereo not drawn)	i	97	i	i	i
